From PubChem BioAssay
TROY signal inh: inhibitors of TROY-dependent NF-kB signaling; Q293 LMP1-TROYcd NF-kB luciferase reporter, 4 h; inhibition, % at 10 µM; 360,000 compounds, 0.98% hits; AID 1347056;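 active = compounds whose plate-normalised and pattern-corrected inhibition of the luciferase reporter signal at the single screening dose is 50% or more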
TRPM1 prom inh: MITF TRPM1 promoter inhibition in SK-MEL-5 cells. SK-MEL-5 TRPM1 promoter luciferase, 24 h. inhibition, % at 12.5 µM. 330,000 compounds, 0.83% hits;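 active = mean inhibition across replicates of 60% or more, whatever share of single replicates reaches that level; inconclusive = some that reach 60%, reason not given; inactive = mean inhibition across replicates below 60%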
LGR2 antag: blocks bursicon-induced cAMP signaling via Drosophila LGR2; HEK293 LGR2, CRE-luciferase, bursicon-stimulated, 4 h; inhibition, % at 9.99 µM; 380,000 compounds, 0.35% hits; AID 720647;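 active = drop in luminescence signal, shown as inhibition above about 50% in the replicate tests, limit read from the data, passing the limit was not always enough; inconclusive = probably only some replicates passing the limit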;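 note: agonist challenge used bursicon conditioned medium at about half maximal strength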
LMP1 NFkB inh: inhibitors of Epstein-Barr LMP1-induced NF-kappaB reporter; LMP1-induced NF-kappaB luciferase reporter cells, luminescence; AID 504558; inhibition, % at 12.5 µM; 350,000 compounds, 0.69% hits; in the data active = inhibition above about 41%; inconclusive = no clear call, values can overlap the other calls;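 note: 0% = neutral control wells and 100% = reference inhibitor control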
MITF act: activators of MITF-driven TRPM1 promoter activity in SK-MEL-5 cells. activation, % at 12.5 µM. SK-MEL-5 TRPM1-promoter luciferase, 24 h; % of positive control, neutral wells = 0. 300,000 compounds, 0.75% hits;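 active = mean activation of at least 80% with every replicate also reaching 80%; inconclusive = mean reaches 80% but some replicate falls short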;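 note: 0% = neutral control wells and 100% = parthenolide positive control wells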
TWEAK-Fn14 inh: TWEAK-Fn14 signaling inhibition | TWEAK-stimulated Fn14 reporter cells, luciferase luminescence, 8 h | inhibition, % at 10 µM | 360,000 compounds, 2% hits | AID 1159606; in the data active = inhibition above about 50%
Numbers without * were called inactive; ? = inconclusive; . = no result given. Sampled rows, rich in hits. Any-hit rate of the full collection: about 3%.

SMILES	TROY signal inh	TRPM1 prom inh	LGR2 antag	LMP1 NFkB inh	MITF act	TWEAK-Fn14 inh
N#Cc1ccc(-c2ccc([C@H]3[C@H]4CN(C(=O)Cc5ccccc5)CCCCN4[C@H]3CO)cc2)cc1	.	.	-7	.	.	.
O=C(Cc1ccccn1)N1CCCCN2[C@H](CO)[C@H](c3ccc(-c4ccccc4F)cc3)[C@H]2C1	.	.	-3	.	.	.
COc1ccc(OC)c(-n2c(O)c(C=Nc3c(C)n(C)n(-c4ccccc4)c3=O)c(=O)[nH]c2=O)c1	4	-2	18	12	6	-16
Cc1cc(C(=O)OCC(=O)Nc2ccc(F)cc2F)c(C)n1C1CC1	-16	-6	-26	1	9	-1
CN1Cc2cnnn2-c2ccccc2C1C#N (stereo unspecified)	-2	4	6	-9	-3	1
COC(=O)C[C@H]1CC[C@@H]2NC[C@H](O)COC[C@H]2O1	.	.	-13	.	.	.
c1ccc(-c2cc(-c3ccccc3)[n+](-c3ccccc3)c(-c3ccccc3)c2)cc1	71*	92*	103*	39	-92	86*
COC(=O)[C@@H]1[C@@H](C(=O)OC)C2(c3ccccc3-c3ccccc32)N(c2ccc(Cl)cc2)N1C#N	84*	93*	36	30	-93	26
CC1=CC(O)C(O)C2(C)C1CC1OC(=O)C(O)C3C(C)C(O)C4(O)OCC13C42 (stereo unspecified)	15	11	.	-4	.	-3
Cc1ccccc1-n1c(O)c(/C=C2/C(c3ccccc3)=Nc3ccccc32)c(=O)[nH]c1=O	-30	-1	46	-9	-1	56*
CCOC(=O)c1cccc(-[n+]2c(-c3ccccc3)cc(-c3ccccc3)cc2-c2ccccc2)c1	-3	68*	15	5	-64	24
CC(C)(O)/C=C/C(=O)[C@](C)(O)C1[C@H](O)C[C@@]2(C)C3CC=C4C(C[C@H](O)[C@@H](O)C4(C)C)[C@]3(C)C(=O)C[C@]12C (stereo partly specified)	56*	71*	.	27	-69	-7
O=C(O)c1nn(Cc2ccc(Cl)cc2Cl)c2ccccc12	11	0	63*	-3	2	-20
CN(C)C(=O)Oc1ccc(OCc2nc3ccccc3[nH]2)cc1	24	3	53*	31	-9	68*
CCCC#Cc1ccc([C@@H]2[C@@H](CO)N3CCCCN(C(=O)Cc4ccccn4)C[C@@H]23)cc1	.	.	4	.	.	.
COC(=O)C1=Nc2ccccc2/C1=C\c1c(O)n(-c2cc(OC)ccc2OC)c(=O)[nH]c1=O	11	13	5	-1	-13	60*
COc1cc(OC)cc(C(=O)NC(=S)N2C[C@H]3C[C@H](C2)c2cccc(=O)n2C3)c1	9	0	-34	0	3	-8
Cc1cc(OC(=O)CCCNC(=O)OC(C)(C)C)c2c3c(c(=O)oc2c1)CCC3	18	-7	.	5	.	24
C=CCOC(=O)c1ccccc1N	-1	0	-1	-3	2	7
C[N+]1(C)[C@@H]2CC[C@H]1CC(OC(=O)C(CO)c1ccccc1)C2 (stereo partly specified)	1	-10	3	80*	11	-5
O=[N+]([O-])c1ccc(NCc2ccc(Cl)cc2)c2ccncc12	43	29	0	6	-27	51*
C[n+]1c(-c2ccccc2)cc(-c2ccc(Cl)cc2)cc1-c1ccccc1	21	44	23	1	-43	18
O=C(N/N=C/C1C(=O)NC(=S)N(c2ccccc2)C1=O)c1cc(Br)c(O)c(Br)c1 (stereo unspecified)	-21	5	12	52*	-5	3
CC(C)(C)n1cc(C(=O)c2ccccc2OCCCF)cn1	0	-15	-9	-7	10	10
CCOC(=O)[C@]12Cc3cc(OC)ccc3[C@H]1N(C)C(=O)c1ccccc12	-4	.	11	.	.	-6
SMILES	TROY signal inh	TRPM1 prom inh	LGR2 antag	LMP1 NFkB inh	MITF act	TWEAK-Fn14 inh
O=c1[nH]c(=O)n(-c2cccc3ccccc23)c(O)c1C=NCCCn1ccnc1	16	9	.	-5	-7	62*
Cn1c(=O)oc(=O)c2ccccc21	-3	8	-13	-1	-8	-4
O=C(c1ccc(Cl)cc1)C1CCCN(Cc2cccc3cnccc23)C1 (stereo unspecified)	85*	8	13	13	-9	21
CC1OC(OC2C(O)CC(OC3C(O)CC(OC4CCC5(C)C(CCC6C5CCC5(C)C(C7=CC(=O)OC7)C(O)CC65O)C4)OC3C)OC2C)CC(O)C1O (stereo unspecified)	48	70*	87*	62*	-69	81*
CCCCn1c(N)c(C(=O)NCCN2CCOCC2)c2nc3ccccc3nc21	64*	8	.	-5	3	3
O=c1[nH]c2ccccc2n1C1CCN(C(CCc2ccccc2)c2nnnn2C2CCCC2)CC1 (stereo unspecified)	53*	.	65*	.	.	51*
Cc1cccc(-n2c(O)c(/C=C/C=Nc3ccccc3)c(=O)[nH]c2=O)c1	-13	-4	9	-10	4	21
COc1ccc(-n2c(O)c(/C=C3\C=Nc4ccc(Br)cc43)c(=O)[nH]c2=O)cc1	-18	6	13	-1	1	21
C=C1C(=O)OC2CC3(C)OC3CCC(C)=CC(OC(C)=O)C12 (stereo unspecified)	52*	70*	40*	55*	.	76*
COc1cccc2c1cc([N+](=O)[O-])c1c(C(=O)O)cc3c(c12)OCO3	2	0	67*	-13	-4	4
Cc1ccc(OP2(=O)Nc3cc(C)c(C)cc3S2)cc1 (stereo unspecified)	40	3	.	-35	-2	65*
CC(C)(C)n1cc(C(=O)c2ccc3ccccc3c2O)cn1	83*	-13	67*	-26	12	88*
O=C(O)[C@H]1[C@H](CO)[C@H]2Cn3c(ccc(-c4ccncc4)c3=O)[C@@H]1N2S(=O)(=O)c1ccccc1F	.	.	-12	.	.	.
COc1ccc(CCN)cc1OC	3	3	.	0	-1	-13
CC(=O)OCC12CC(OC(=O)CC(C)C)C(C)=CC1OC1C(O)C(OC(C)=O)C2(C)C12CO2 (stereo unspecified)	82*	87*	101*	88*	.	93*
CN(C)CC#Cc1ccc([C@@H]2[C@@H](CO)N3CCCCN(C(=O)Cc4ccccn4)C[C@H]23)cc1	.	.	-3	.	.	.
CN(C)C(=O)Oc1ccc(OC(=O)N(C)C)cc1	-5	-5	6	1	8	-2
C=CCc1cc(OC)c2c(c1)OCO2	-11	11	12	-1	-8	21
COC(=O)C[C@]1(C(=O)OC)CN(C#N)N(c2ccc(Cl)cc2)C12c1ccccc1-c1ccccc12	89*	96*	78*	90*	-95	96*
CCCCCCOc1ccc(CN2CCN(C)CC2)cc1	65*	-19	48	33	20	61*
